# Unmarked numbers belong to inactive results. Active and inactive are the calls of the source. Calls come from the whole dose curve; as a rule, active = well fitted curve in the direction sought with a large enough effect; inconclusive = small, poorly fitted or top-dose-only effect, or another doubt; inactive = no such curve, though single readings can be large or run the other way. Numbered stars: 1 amine (or outer) side, 2 acyl side, 3 side chain; on linkers, the order of the positions; unused ones are H or OH. Bridge positions count the residues as written; N and C are the ends. Square brackets hold non-standard residues; d marks the D form. Peptide text beside a SMILES is read from it. ξ: configuration not given here. Phe(3R-OH) = O=C([C@@H](N[*:1])[C@H](O[*:3])c1ccccc1)[*:2]; NMeTrp(4-OMe) = CN[C@@H](Cc1c[nH]c2cccc(OC)c12)C(=O)O; ξThr(3R)(O-yl) = C[C@@H](O[*:3])C(N[*:1])C(=O)[*:2]; NMeThr(3ξ) = CN[C@H](C(=O)O)C(C)O; NMeL = CN[C@@H](CC(C)C)C(=O)O; NMeV = CN[C@H](C(=O)O)C(C)C; ξIle = CC[C@H](C)C(N)C(=O)O; ξV = CC(C)C(N)C(=O)O
# Molecular target: Luciferin 4-monooxygenase (Photinus pyralis) (UniProt P08659)
# Sequence (P08659 whole entry, looked up): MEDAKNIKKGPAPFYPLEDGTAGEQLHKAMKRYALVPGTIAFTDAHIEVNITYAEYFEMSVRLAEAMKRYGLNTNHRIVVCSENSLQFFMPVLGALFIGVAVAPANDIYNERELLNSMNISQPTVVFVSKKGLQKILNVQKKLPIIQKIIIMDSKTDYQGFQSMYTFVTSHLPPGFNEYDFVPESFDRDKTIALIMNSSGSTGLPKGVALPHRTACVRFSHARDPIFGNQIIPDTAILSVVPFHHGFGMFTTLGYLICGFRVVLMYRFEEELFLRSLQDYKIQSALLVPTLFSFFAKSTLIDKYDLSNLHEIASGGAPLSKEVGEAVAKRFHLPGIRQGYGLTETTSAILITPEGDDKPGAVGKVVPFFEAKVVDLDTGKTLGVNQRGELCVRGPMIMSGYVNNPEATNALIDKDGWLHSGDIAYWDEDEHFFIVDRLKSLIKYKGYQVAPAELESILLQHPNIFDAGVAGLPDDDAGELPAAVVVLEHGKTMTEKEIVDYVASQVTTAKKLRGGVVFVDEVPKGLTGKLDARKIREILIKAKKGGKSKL
# Assay: Firefly luciferase counterscreen qHTS: Assay Interference Panel against the NCATS CANVASS Library (AID 1347363); for activity change, negative = inhibition: 0% is about no effect
# Settings: purified firefly luciferase, luminescence inhibition, 5 min; series mostly up to 57.5 µM; activity change, negative = inhibition: at the top concentration
# Source text: Natural products and their derivatives continue to be wellsprings of nascent therapeutic potential. However, many laboratories have limited resources for biological evaluation, leaving their previously isolated or synthesized compounds largely or completely untested. To address this issue, the Canvass library of natural products was assembled (https://tripod.nih.gov/canvass), in collaboration with academic and industry researchers, for quantitative high-throughput screening (qHTS) across a diverse set of cell-based and biochemical assays. The pure (>85% purity by liquid chromatography/mass spectrometry [LC/MS]) Canvass library of 346 natural products were submitted by 45 academic laboratories and companies around the world. We collected pure natural products to circumvent deconvolution and structure elucidation due to time and resource limitations. The library was formatted into 1536-well plates and evaluated in 50 qHTS (in an 11-pnt concentration series) bioassays with broad scope of disease-relevant mechanisms. The resulting data set from 50 different assays was then systematically analyzed to identify overall trends and specific natural products with interesting biological activities. Reported herein are the results of each individual qHTS and their corresponding assay protocol. This assay determines potential interactions with a common luminescent coupling enzyme, P. pyralis (firefly) luciferase, to identify possible false positives in future assays. The assay measures the relative levels of luminescence, to identify compounds that inhibit the activity of luciferase. National Center for Advancing Translational Sciences (NCATS), Rockville, MD National Institute of Health (NIH), Bethesda, Maryland
# Luciferase Interference counterscreen protocol 1. In a 1536 well, black solid bottom, medium binding plates (Corning 7494), 3 uL of (1x) 50 mM Tris Acetate substrate solution containing 13.3 mM Mg-Acetate, 0.013 mM D-Luciferin, 0.013 mM ATP, 0.013% Tween-20, 0.067% BSA was dispensed into columns 1 to 48, rows 1 to 32 using the Bioraptr dispenser. 2. Compounds were pin transferred (~23 nL volume) via Wako Pin-tool (Wako Automation, Richmond VA) equipped with a 1536 pin head. The assay plates were treated with compounds in a concentration series with a final concentration range of 0.2 nM to 128 uM. 3. PTC124 was used as a control (25 uM, n = 32, column 2, row 1-32) at a final concentration of 142.9 nM and was pin transferred via Wako Pin-tool equipped with a 1536 pin head. 4. The assay plates were incubated in the dark for 15 minutes at room temperature. 5. One microliter of 4x detection reagent (0.04 ug/mL P. pyralis luciferase in 50 mM Tris-Acetate) was then added to the assay plates (column 2-48, rows 1-32) for a final assay volume of 4 uL. While 50 mM Tris-Acetate normalizing control was added to column 1, rows 1-32. 6. The assay plates were further incubated in the dark for 5 minutes at room temperature. 7. Luminescence signal was acquired via the ViewLux plate reader (PerkinElmer) using a clear emission filter and a 2 second exposure, 2x binning settings.
# Potency is the fitted concentration of half-maximal effect.
SMILES,"activity change, negative = inhibition",Potency
C[C@@H](O)[C@H]1OC(=O)C=C2[C@]3(C)[C@H]4[C@H](OC(=O)[C@@]4(C)[C@@H](O)[C@H]4O[C@H]43)[C@H]3O[C@@]231,0.581%,–
O=C1c2c(O)cc(O)cc2O[C@@H](c2ccc(O)cc2)[C@@H]1c1c(O)cc(O)c2c(=O)cc(-c3ccc(O)c(O)c3)oc12,-4.18%,–
COc1ccc(CCCc2cc(O)c(OC)c(O)c2)c(O)c1O,-16.8%,–
CC(=O)O[C@H]1CC[C@@]2(C)C(CC[C@]3(C)C2CC=C2C4CC(C)(C)CC[C@]4(C)CC[C@]23C)C1(C)C (stereo not given in full),0.899%,–
O=C(O)CC1OC(=O)c2c(O)cccc21 (stereo not given),-6.36%,–
C=C1[C@H]2CC[C@@]3(C=CC(=O)[C@@](C)(CCC(=O)Nc4c(O)ccc(C(=O)O)c4O)C3C2)[C@H]1O (stereo not given in full),-6.71%,–
C/C=C1/CC[C@@H]2c3[nH]c4ccccc4c3CCN2C1,-7.12%,–
COc1c(O)cc2oc(-c3ccccc3)cc(=O)c2c1O,–,544 nM (active)
O=C(O)[C@@]12CO[C@@]3(O)C4CCN(CC[C@H]31)[C@H]4c1c2[nH]c2ccccc12,0%,–
O=c1cc(-c2ccc(O)c(O[C@@H]3O[C@H](CO)[C@@H](O)[C@H](O)[C@H]3O)c2)oc2cc(O[C@@H]3O[C@H](CO)[C@@H](O)[C@H](O)[C@H]3O)cc(O)c12,4.69%,–
Oc1ccc([C@H]2Oc3ccc(/C=C/c4cc(O)cc(O)c4)cc3C2c2cc(O)cc(O)c2)cc1 (stereo not given in full),-9.94%,–
CCC1=C2CCCN3C(=O)O[C@H]([C@H]1OC(C)=O)[C@H]23,1.33%,–
O=C(O)[C@@]12COC3(O)C1CCN1CC[C@H]3[C@@H]1c1c2[nH]c2ccccc12,-5.67%,–
O=c1cc(-c2ccc(O)cc2)oc2c([C@@H]3OC(CO)[C@H](O)[C@@H](O)[C@H]3O)c(O)cc(O)c12 (stereo not given in full),-4.87%,–
C/C(=C\[C@H](C)C(=O)CCCC1CC(=O)NC(=O)C1)C(O)[C@@H](C)[C@H](O)C/C=C/CC/C=C/C(=O)O (stereo not given in full),-1.02%,–
CC(C)(Br)[C@@H](Cl)C[C@H](Br)[C@](C)(Cl)/C=C/Br,-1.15%,–
O=C1CC(c2cc(O)cc(O)c2)Oc2cc(O)ccc21 (stereo not given),-21%,–
C[C@@H]1C[C@H]2C[C@]3(CCCCN3C)[C@@H]3C[C@H]2[C@H](C1)N(C)C3,-0.377%,–
C[C@@H]1C(=O)[C@]23CC[C@H]1C[C@]21O[C@H]2C(C)(C)C=CC(=O)[C@@]23COC1=O,3.33%,–
C[C@]12CC[C@]3(C1)[C@H](CC2=O)CC(OC(=O)c1ccccc1)[C@H]1[C@@](CO)(C(=O)O)CCC[C@@]13C (stereo not given in full),2.44%,–

SMILES,"activity change, negative = inhibition",Potency
C=C1C[C@@]23C=CC(=O)[C@@](C)(CCC(=O)Nc4c(O)ccc(C(=O)O)c4O)C2C[C@@H]1CC3O (stereo not given in full),-2.41%,–
O=C(O)Cc1c[nH]c2ccccc12,-0.659%,–
C=C1C(=O)C[C@H]2C[C@@H]1[C@]2(C)CCC=C(C)C,-6.63%,–
CC1C(=O)C23CCC1C[C@]21O[C@@H]2C(C)(C)C=CC(=O)[C@@]23COC1=O (stereo not given in full),1.9%,–
C1=C2CCCN[C@@H]2[C@@H]2CCN3CCCC[C@@H]3[C@H](C1)C2,1.22%,–
CC[C@H](C)C(NC(=O)[C@@H](NC)C(C)C)C(=O)NC1C(=O)N(C)[C@@H](C(C)O)C(=O)N[C@@H](C(C)C)C(=O)N(C)[C@@H](CC(C)C)C(=O)NC(C(C)C)C(=O)N(C)[C@@H](C(C)C)C(=O)N(C)[C@@H](Cc2c[nH]c3cccc(OC)c23)C(=O)N[C@@H](C(C)C)C(=O)N[C@@H]([C@H](O)c2ccccc2)C(=O)N[C@@H](C(C)C)C(=O)O[C@@H]1C (stereo partly drawn) (H-[NMeV][ξIle][ξThr(3R)(O-yl)][NMeThr(3ξ)]V[NMeL][ξV][NMeV][NMeTrp(4-OMe)]V[Phe(3R-OH)]V; ester 3-C),-2.45%,–
COc1ccc([C@@H]2c3cc(OC)c(OC)cc3C(=O)C(C)C2C)cc1OC (stereo not given in full),4.33%,–
C=C(C)C(=O)O[C@H]1C[C@H](C)[C@@H](OC(C)=O)CC[C@@]2(C)O[C@@H]2[C@H]2OC(=O)C(COC(C)=O)=C12,-7.85%,–
C/C1=C/[C@@H](C)[C@H](O)C/C=C/CC/C=C/C(=O)O[C@@H]1[C@H](C)C(=O)/C=C/CC1CC(=O)NC(=O)C1,-5.4%,–
C=C(NC(=O)c1csc(-c2nc3c(cc2O)-c2nc(cs2)C(=O)NC(C(C)O)C(=O)N/C(=C(\C)O)c2nc(cs2)C(=O)NC2c4nc(cs4)C(=O)NC(COC(=O)c4c5c6c(cccc6n4O)COC(=O)[C@@H](OC4C[C@](C)(O)[C@H](N(C)C)[C@H](C)O4)C2OC5)c2nc-3cs2)n1)C(N)=O (stereo not given in full),-4.52%,–
COc1ccc([C@@H]2c3cc(OC)c(OC)cc3C(=O)[C@H](C)C2C)cc1OC (stereo not given in full),4.08% [at 11.5 µM],–
OCc1ccc2ocnc2c1,-9.04%,–
C=CC(C)(C)C(=O)[C@@H](C)[C@@H]1CC[C@](C)(C=C)O1,-4.48%,–
CS/C=C/C(N)=O,-9.32%,–
C=C1C[C@@]23C=CC(=O)[C@@](C)(CCC(=O)Nc4c(O)ccc(C(=O)O)c4O)C2C[C@@H]1C(O)C3 (stereo not given in full),-8.76%,–
CCCCCCCCCCCCCCCC(=O)OC/C=C(\C)CCCC(C)CC(C)C(C)C (stereo not given),1.18%,–
CCCCCCC[C@@H](C/C=C/CCC(=O)NCCc1c[nH]c2ccccc12)OC,4.67%,–
CO[C@@H]1C[C@@H](C[C@H]2CC[C@H](C)[C@H]([C@@H](C)C(=O)O)O2)O[C@]2(O[C@](C)([C@H]3CC[C@@](C)([C@@H]4O[C@@H]([C@H]5O[C@](C)(O)[C@H](C)C[C@@H]5C)C[C@@H]4C)O3)C[C@H]2C)[C@@H]1C,-1.22%,–
COc1cc(/C=C2/C(=O)N(c3ccc(O)cc3C(=O)O)[C@H](c3ccc(O)c(OC)c3)C2C(=O)Nc2ccc(O)cc2C(=O)O)ccc1O (stereo not given in full),-9.37%,–
CN1CC[C@]2(c3cccc4c3N[C@@H]3N(C)CC[C@]43[C@@]34CCN(C)[C@@H]3Nc3c([C@]56CCN(C)[C@H]5Nc5ccccc56)cccc34)c3ccccc3N[C@H]12,8.84%,–

# From PubChem BioAssay (NCATS)
